The values that follow come from PubChem BioAssay (Tox21).

Records with an inconclusive call do not appear. Activity calls are given as the source filed them. Unless noted, the call rests on the fitted dose curve; in most records, active means well fitted curve in the direction sought with a large enough effect in the repeat runs; inconclusive means weak or mixed curves; inactive means flat fitted curve, though single readings scatter.

Test [1] can be described thus: qHTS assay to test for compound auto fluorescence at 535 nm (green) in HEK293 cells (AID 720680).
Test [2] in a line: qHTS assay to test for compound auto fluorescence at 460 nm (blue) in HEK293 cell free culture (AID 720681). The essentials: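 Compounds were added to cell-free DMEM with 10% FBS and fluorescence read directly. The blue channel used 405 nm excitation and 460 nm emission, with triamterene as the reference fluorophore.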
Test [3] in a line: qHTS assay to test for compound auto fluorescence at 535 nm (green) in HEK293 cell free culture (AID 720682). The essentials: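 DMEM + 10% FBS, cell-free; cpd or DMSO pinned in; Ex485/Em535 read; output as fluorescein-equivalent signal.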
Test [4] in a line: qHTS assay to test for compound auto fluorescence at 590 nm (red) in HEK293 cell free culture (AID 720683). The essentials:
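Cell-free wells of DMEM with 10% FBS received compound, and intrinsic fluorescence was read at excitation/emission 540/590 nm. Values expressed as equivalence to Rose Bengal sodium.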

A short description of test [5]: qHTS assay to test for compound auto fluorescence at 590 nm (red) in HepG2 cell free culture (AID 720684). The gist of the method:
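Compound was pinned into wells holding MEM with 10% FBS and no cells, and red fluorescence was read at Ex/Em 540/590 nm. Signal is expressed as auto fluorescence equivalency relative to Rose Bengal sodium.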

A short description of test [6]: qHTS assay to test for compound auto fluorescence at 460 nm (blue) in HepG2 cell free culture (AID 720685). The gist of the method:
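Compound (23 nL) or DMSO pinned into cell-free MEM with 10% FBS; blue fluorescence read at 405/460 nm excitation/emission, expressed as auto-fluorescence equivalency to triamterene.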

The nature of test [7]: qHTS assay to test for compound auto fluorescence at 535 nm (green) in HepG2 cell free culture (AID 720686).
The nature of test [8]: qHTS assay to test for compound auto fluorescence at 460 nm (blue) in HepG2 cells (AID 720687). The essentials: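 HepG2 cells in MEM with 10% FBS, attached overnight at 37 C, were exposed to compound or DMSO for 1 hr at 37 C, 5% CO2. Blue fluorescence was read at 405/460 nm, with triamterene as reference fluorophore.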
In test [9] the target is Glucocorticoid receptor (Homo sapiens) (UniProt P04150). Put plainly: qHTS assay to identify small molecule agonists of the glucocorticoid receptor (GR) signaling pathway (AID 720691; active means well fitted activation curve with a large enough effect in the signal ratio in the repeat runs, not every such curve was filed as active; the % refers to the signal ratio). The note with it: GR-bla HeLa, beta-lactamase reporter ratio, 18 h; activation: at 62.4 µM (top of the series) unless noted. The gist of the method: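 Beta-lactamase reporter activity, read as fluorescence intensity, was measured in GR-bla HeLa cells exposed to compounds for 18 h at 37 C and then loaded with LiveBLAzer B/G FRET substrate for 2 h at room temperature.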
Sequence of Glucocorticoid receptor (Homo sapiens) (P04150 whole entry, looked up): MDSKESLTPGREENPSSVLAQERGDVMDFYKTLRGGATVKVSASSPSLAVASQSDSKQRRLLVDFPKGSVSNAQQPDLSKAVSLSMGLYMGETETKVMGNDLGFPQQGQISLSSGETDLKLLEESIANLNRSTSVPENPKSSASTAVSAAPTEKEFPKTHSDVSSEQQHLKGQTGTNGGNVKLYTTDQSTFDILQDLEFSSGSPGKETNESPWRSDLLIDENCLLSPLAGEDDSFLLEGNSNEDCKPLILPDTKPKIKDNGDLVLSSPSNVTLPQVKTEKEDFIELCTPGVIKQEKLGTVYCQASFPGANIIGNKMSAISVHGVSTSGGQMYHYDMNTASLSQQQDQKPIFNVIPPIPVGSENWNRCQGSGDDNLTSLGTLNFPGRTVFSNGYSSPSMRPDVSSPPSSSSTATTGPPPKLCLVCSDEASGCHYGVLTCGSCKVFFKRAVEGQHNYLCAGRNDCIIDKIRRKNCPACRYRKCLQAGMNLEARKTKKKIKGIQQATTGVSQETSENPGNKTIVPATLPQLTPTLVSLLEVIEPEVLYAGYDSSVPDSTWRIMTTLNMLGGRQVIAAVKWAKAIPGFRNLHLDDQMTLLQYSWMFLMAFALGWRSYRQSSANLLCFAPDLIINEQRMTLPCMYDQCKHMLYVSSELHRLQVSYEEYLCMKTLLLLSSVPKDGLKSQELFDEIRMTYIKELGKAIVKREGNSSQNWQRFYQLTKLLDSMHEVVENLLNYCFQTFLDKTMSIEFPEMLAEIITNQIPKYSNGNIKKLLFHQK

Test [10] has the same target. Put plainly: qHTS assay to identify small molecule antagonists of the glucocorticoid receptor (GR) signaling pathway (AID 720692; active means well fitted inhibition curve with a large enough effect in the signal ratio in the repeat runs, not every such curve was filed as active; the % refers to the signal ratio; further: potency means the concentration at half of the fitted maximal effect). The gist of the method: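 Fluorescence from cleaved LiveBLAzer B/G FRET substrate reports GRE-driven beta-lactamase in HeLa cells; compounds are tested against 5 nM dexamethasone (final) over 18 h at 37 C, substrate incubation 2 h at room temperature.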

Consider `O=[N+]([O-])C(CO)(CO)CO`, for which the outcome in [1], in test [3], in test [4], in test [5], in test [7] and in [8] was inactive. For the same compound, the Potency entry in test [2] and in test [6] was “inactive” each time.
For the compound `CC(C)NCC(O)COc1cccc2ccccc12` (stereo not given), the outcome in test [1], in test [3], in [4], in test [5], in test [7] and in test [8] was inactive. Moreover, the Potency result in test [2] and in test [6] was “inactive” each time.
For `NS(=O)(=O)c1cc2c(cc1Cl)NC=NS2(=O)=O`, the compound was called inactive in test [1], in [3], in [4], in test [5], in test [7] and in test [8]. Also, the Potency entry in test [2] and in test [6] was “inactive” each time.
With `OC[C@@H](O)[C@@H](O)[C@H](O)[C@@H](O)CO`, the compound was called inactive in [1], in test [3], in [4], in test [5], in [7] and in test [8]. Further, the Potency result in test [2] and in test [6] was “inactive” throughout.
On to `CC1=CC[C@H]2C[C@@H]1C2(C)C`, for which the call in test [1], in [3], in test [4], in test [5], in test [7] and in test [8] was inactive. The Potency result in [2] and in test [6] was “inactive” each time.
For `C=C1CC[C@H](O)CC1=C/C=C1\CCC[C@]2(C)[C@@H]([C@H](C)/C=C/[C@H](C)C(C)C)CC[C@@H]12`, the compound was called inactive in test [1], in test [3], in test [4], in test [5], in test [7] and in test [8]. Besides, the Potency result in [2] and in [6] was “inactive” throughout.
In the case of `CC1COc2ccccc2N1C(=O)C(Cl)Cl` (stereo not given), the result in test [1], in test [3], in test [4], in test [5], in test [7] and in [8] was inactive. Further, the Potency entry in [2] and in test [6] was “inactive” in each case.
`CC[Si](OC(C)=O)(OC(C)=O)OC(C)=O`: the compound was called inactive in test [1], in [3], in [4], in test [5], in test [7] and in [8]. In addition, the Potency entry in [2] and in test [6] was “inactive” each time.
In the case of `O=C(O)c1ccc([N+](=O)[O-])cc1`, the compound was classed as inactive in test [1], in test [3], in [4], in test [5], in test [7] and in test [8]. Moreover, the Potency result in [2], in test [6], in test [9] and in test [10] was “inactive” each time.
Consider `CCc1ccc(O)cc1`, for which the outcome in test [1], in test [3], in [4], in [5], in test [7] and in test [8] was inactive. The Potency result in [2], in test [6], in [9] and in test [10] was “inactive” in each case.
Consider `ClC1=C(Cl)C(Cl)(Cl)C(Cl)=C1Cl`, for which the compound was called inactive in test [1], in [3], in test [4], in test [5], in test [7] and in test [8]. Also, the Potency result in test [2], in test [6] and in [9] was “inactive” throughout. For the same compound, in [10], the Potency was 13.8 µM (active).
On to `CC#C[C@]1(O)CC[C@H]2[C@@H]3CCC4=CC(=O)CCC4=C3[C@@H](c3ccc(N(C)C)cc3)C[C@@]21C`, for which the result in test [1], in test [3], in [4], in test [5], in test [7] and in test [8] was inactive. Moreover, the Potency result in test [2], in [6] and in [9] was “inactive” in each case.
With `O=C1CCCCC1`, the compound was classed as inactive in test [1], in test [3], in test [4], in test [5], in [7] and in [8]. For the same compound, the Potency entry in test [2], in test [6], in test [9] and in test [10] was “inactive” throughout.
Consider `O=S(=O)(O)CCS`, for which the outcome in test [1], in test [3], in [4], in test [5], in test [7] and in test [8] was inactive. Besides, the Potency entry in test [2], in test [6], in [9] and in test [10] was “inactive” in each case.
As to `Cc1ccc(C)c(C)c1`, the compound was called inactive in test [1], in test [3], in test [4], in test [5], in [7] and in [8]. Besides, the Potency entry in test [2], in test [6], in [9] and in [10] was “inactive” in each case.
On to `Cc1cc(O)cc(C)c1Cl`, for which the compound was called inactive in test [1], in test [3], in [4], in test [5], in test [7] and in test [8]. Further, the Potency result in test [2], in test [6], in [9] and in [10] was “inactive” throughout.
On to `O=C(O)c1cc(-c2ccccc2)nc2ccccc12`, for which the result in test [1], in [3], in test [4], in test [5], in test [7] and in test [8] was inactive. For the same compound, the Potency entry in [2], in test [6], in test [9] and in test [10] was “inactive” in each case.
As for `Clc1cc(Cl)c(Cl)cc1Cl`, the compound was called inactive in [1], in test [3], in test [4], in [5], in [7] and in [8]. Moreover, the Potency entry in test [2], in test [6], in test [9] and in test [10] was “inactive” each time.
In the case of `CCc1ccccc1O`, the compound was called inactive in test [1], in [3], in test [4], in test [5], in test [7] and in test [8]. The Potency entry in test [2], in test [6], in [9] and in [10] was “inactive” in each case.
For the compound `CCCCNC(N)=O`, the result in [1], in [3], in [4], in test [5], in [7] and in test [8] was inactive. For the same compound, the Potency result in [2], in [6], in test [9] and in test [10] was “inactive” each time.
Regarding `NC(=O)NNc1ccccc1`, the compound was classed as inactive in test [1], in [3], in test [4], in test [5], in [7] and in [8]. Moreover, the Potency result in [2], in test [6], in [9] and in [10] was “inactive” throughout.
In the case of `OC1CCCC1`, the compound was called inactive in test [1], in test [3], in [4], in test [5], in [7] and in test [8]. Moreover, the Potency entry in test [2], in [6], in test [9] and in [10] was “inactive” each time.
As for `O=c1c(-c2ccc(O)cc2)coc2cc(O)ccc12`, the call in test [1], in test [3], in test [4], in test [5], in test [7] and in test [8] was inactive. Further, the Potency result in test [2], in [6] and in [9] was “inactive” throughout.
As for `COCC(C)O` (stereo not given), the outcome in [1], in test [3], in test [4], in test [5], in [7] and in test [8] was inactive. The Potency result in test [2], in [6], in [9] and in test [10] was “inactive” each time.
In the case of `CCC(C)C=O` (stereo not given), the compound was called inactive in test [1], in test [3], in [4], in test [5], in test [7] and in [8]. Also, the Potency result in test [2] and in test [6] was “inactive” in each case.
For the compound `CCCCC(CC)C(=O)OCCOCCOCCOC(=O)C(CC)CCCC` (stereo not given), the outcome in test [1], in test [3], in [4], in test [5], in test [7] and in test [8] was inactive. The Potency result in [2], in [6], in [9] and in test [10] was “inactive” each time.
